Data: ChEMBL document CHEMBL3988442, “University of Dundee, Small-Polar-MMV Screening Library” (2021)
Hit rate of the full screen: of about 38,000 compounds, about 1,200 (3.2%) showed an effect of 50% or more. The median lay at about -58%. The full list was thinned out, with strong results kept by preference.

Tested on: Plasmodium falciparum
Test: Calibr Malaria Delayed Death Assay SOP
Format: functional, organism-based
Set-up: scale not given: in the data most compounds retested in dose-response had high values
Details: concentration 4.99e-06 (unit not given; other assays of the set use mol/L)

| SMILES | Percent Effect [%] |
| --- | --- |
| O=C1CCCCCN1Cc1cccc(OC(F)F)c1 | -103.2 |
| CC(C)Cc1cc(-c2cc(-c3ccc[nH]3)nc(N)c2C#N)n[nH]1 | 60.25 |
| Cc1nc(C(C)C)sc1C(=O)NCCSc1nccn1C | -107.8 |
| CCc1cccc2cc(CNCCCN3CCOCC3)c(=O)[nH]c12 | -14.92 |
| COc1cc(C(=O)N(Cc2ccco2)C2CC2)cc(OC)c1OC | -36.86 |
| COC(=O)CC(NC(=O)c1cc(OC)c2c(c1)OCCO2)c1cccs1 (stereo not given) | -83.17 |
| CCc1cccc(N2CCC(NC(=O)c3ccco3)CC2)c1 | 59.23 |
| CCS(=O)(=O)Nc1cnn(Cc2cccc(Cl)c2)c1 | -156.5 |
| Cc1noc(C)c1C(=O)NCC(c1ccsc1)N(C)C (stereo not given) | -8.165 |
| CC(C)(C)n1ncc2c1NC(=O)CC2c1c(F)cccc1F (stereo not given) | -175.8 |
| Cc1nc(C(=O)N(C)CC2CC2)nn1-c1ccccc1C(C)C | -82.1 |
| CN(C)S(=O)(=O)N1CC[C@]2(O)CCN(CCc3cccc(F)c3)C[C@@H]2C1 | 52.04 |
| CC(C)CN1CCCC1c1ccc(C(=O)Nc2cc[nH]n2)s1 (stereo not given) | 42.59 |
| CCCS(=O)(=O)N1Cc2nccn2CC(Cn2cncn2)C1 (stereo not given) | -125.8 |
| Cc1cccc(CN2CCC(c3nnsc3S(C)(=O)=O)CC2)c1 | -50.13 |
| Cn1cc(C[C@H]2[C@H](O)CCN2Cc2ccc3c(c2)OCO3)cn1 | -152.7 |
| Cc1nccn1CCCn1c(=O)cnc2ccccc21 | -30.97 |
| CCN1CCC(CNCc2c[nH]nc2C(C)(C)C)C1.Cl (stereo not given) | -150.6 |
| COc1ccccc1S(=O)(=O)Nc1cnc(O)cc1C | -22.04 |
| Cc1nccn1-c1ccc(C(C)NCCC(C)C)cc1 (stereo not given) | 48.4 |
| CC(C)(C)OC(=O)NC1CCCN(Cc2cccs2)C1 (stereo not given) | 25.55 |
| Cn1ccnc1SCCNC1CCN(c2nc3ccccc3s2)CC1 | 58.02 |
| Cc1ccccc1C1(CN)CCOCC1 | 37.02 |
| Cc1nc(CN2CCCn3c(nc(Cn4cncn4)cc3=O)C2)cs1.O=C(O)C(F)(F)F | -37.93 |
| Cc1noc(C)c1CNC1CCN(c2ccccc2OC(F)F)C1 (stereo not given) | 63.44 |
| CCN(CC)Cc1nnc2sc(-c3cc(C(C)C)[nH]n3)nn12 | -70.51 |
| CC(C)(C)c1nccc(N2CCC(OCCN3CCCCC3)C2)n1 (stereo not given) | 62.36 |
| CN(C)C(=O)N1CC2(CCNCC2)c2cc(Cl)ccc21.Cl | 23.36 |
| COc1ncccc1CNCc1c(C(C)C)nn(C)c1OC | -36.33 |
| Cc1cc(Br)ccc1C(=O)NCCN1CCCCCC1 | 28.4 |
